Assay outcomes (PubChem)
Most compounds without a hit are left out; they make up all but 12% or so of the library.
ALDH1A1 block = blocks purified human ALDH1A1 activity; P00352; Purified ALDH1A1, NADH fluorescence, propionaldehyde substrate; actives 7.3% (n = 220,000); Potency, µM (top dose mostly 75.3 µM), inactives show top-dose activity, negative = inhibition, usual class: inhibitors; active means well fitted inhibition curve with a large enough effect, not every such curve was filed as active; inconclusive means small, poorly fitted or top-dose-only effect, or another doubt; inactive means no such curve, though single readings can be large or run the other way;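 further: potency means the concentration at half of the fitted maximal effect; plate controls were no enzyme wells and a reference inhibitor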
RORgamma inh = blocks mouse ROR gamma transcriptional activity | AID 2551 | Potency, µM (titrated, usually from 53.6 µM), without a hit: top-dose activity change, negative = inhibition, hits mostly inhibitors | P51450 | actives 5.4% (n = 310,000) | Drosophila S2 Gal4-RORgamma UAS-luciferase reporter, 20 h; further: potency means the concentration at half of the fitted maximal effect; nearly all actives have a fitted effect of over 60% in size
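Luminescence from a UAS-regulated Photinus luciferase reporter in stably transfected Drosophila Schneider cells is measured; decreased signal marks ROR gamma inhibition. Fusion expression is induced by 700 uM copper sulfate for 20 hr.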
PLK1 PBD block = blocks phosphopeptide binding to human PLK1 polo-box domain; P53350; Plk1 PBD binding of FITC phosphopeptide, fluorescence polarization; Potency, µM, for inactives: max response, negative = inhibition, most hits filed as inhibitors; actives 2.8% (n = 360,000); AID 720504; further: potency means the concentration at half of the fitted maximal effect; series mostly up to about 57 µM; nearly all actives have a fitted effect of over 65% in size
Target sequence (P53350 whole entry, looked up, the tested form may be a part): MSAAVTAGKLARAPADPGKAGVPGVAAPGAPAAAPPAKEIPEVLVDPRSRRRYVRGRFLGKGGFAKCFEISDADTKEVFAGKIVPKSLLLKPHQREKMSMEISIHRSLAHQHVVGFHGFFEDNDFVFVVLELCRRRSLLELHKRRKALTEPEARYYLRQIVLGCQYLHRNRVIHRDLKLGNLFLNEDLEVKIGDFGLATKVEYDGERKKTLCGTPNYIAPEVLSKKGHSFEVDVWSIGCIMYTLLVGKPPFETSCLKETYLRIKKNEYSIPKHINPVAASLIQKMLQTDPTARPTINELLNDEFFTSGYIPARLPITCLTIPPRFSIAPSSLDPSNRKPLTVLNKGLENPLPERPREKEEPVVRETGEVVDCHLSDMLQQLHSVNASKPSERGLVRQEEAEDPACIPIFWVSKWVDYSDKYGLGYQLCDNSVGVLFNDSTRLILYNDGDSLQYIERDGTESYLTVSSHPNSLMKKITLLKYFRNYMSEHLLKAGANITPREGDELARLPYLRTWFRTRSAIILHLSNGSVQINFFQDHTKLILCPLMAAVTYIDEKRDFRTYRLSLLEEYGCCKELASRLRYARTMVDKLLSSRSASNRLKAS
Gal4-VP16 FLuc = counter-screen for ROR gamma inhibitors: Gal4-VP16 reporter; Drosophila S2 Gal4-VP16 UAS-luciferase, luminescence, 20 h; actives 3.5% (n = 310,000); Potency, µM (series often up to 53.6 µM), inactives show at the highest dose activity, negative = inhibition, most hits filed as inhibitors; AID 2546;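 further: Gal4-VP16 expression switched on by copper sulfate through the metallothionein promoter; potency means the concentration at half of the fitted maximal effect; nearly all actives have a fitted effect of over 50% in size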
Sfp inh = blocks B. subtilis Sfp PPTase activity. Q9F4F7. Biochemical Sfp PPTase activity, qHTS. Potency, µM, for inactives: largest response in the series, negative = inhibition, hits mostly inhibitors. actives 3.5% (n = 310,000);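 further: the enzyme is Sfp with the accession as filed and its product quenches rhodamine fluorescence; potency means the concentration at half of the fitted maximal effect; 0% = enzyme reaction without inhibitor and -100% = no enzyme wells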
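Sfp 15 nM + cpd, 15 min RT; start w/ rhodamine-CoA 5 uM, BHQ-2-YbbR 12.5 uM (final); 50 mM Hepes pH 7.6, 10 mM MgCl2, 0.01% NP-40, 0.01% BSA; read 525/598 nm at 0 and 30 min.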
Sfp inh conf = confirmation of Bacillus subtilis Sfp PPTase inhibitors. AID 2701. shares compounds with Sfp inh. Potency, µM (highest dose often 114 µM), for inactives: at the highest dose activity change, negative = inhibition, hits mostly inhibitors. Sfp PPTase enzymatic assay, qHTS titration. actives 79% (n = 380);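 further: potency means the concentration at half of the fitted maximal effect; plate controls were uninhibited Sfp reaction for no effect and no enzyme control for full effect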
Sfp PPTase gel = Inhibits B. subtilis Sfp phosphopantetheinylation. shares compounds with Sfp inh. purified Sfp, gel-based phosphopantetheinylation read-out. Potency, µM, actives largely listed as inhibitors. actives 20% (n = 210);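 active means potency below 100 µM; inconclusive means dose-dependent response but potency above 100 µM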;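 further: band intensities scaled against SCH202676 control wells before curve fitting; potency is an IC50 for inhibitors of Sfp transfer activity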
Numbers without * were called inactive; i = inactive; ? = inconclusive; · = no result given; [ ] = dose if it differs, or a comment. Unless noted, the call rests on the fitted dose curve; in most records, active means well fitted curve in the direction sought with a large enough effect; inconclusive means small, poorly fitted or top-dose-only effect, or another doubt; inactive means no such curve, though single readings can be large; an effect the other way counts as inactive or inconclusive. Unless noted, on the % scale 0 is the no-effect control and ±100 the full control effect.

SMILES | ALDH1A1 block | RORgamma inh | PLK1 PBD block | Gal4-VP16 FLuc | Sfp inh | Sfp inh conf | others
Cc1onc(-c2c(F)cccc2Cl)c1C(=O)Nc1cccc2nsnc12 | ? | 0% | -9% | 0% | 8% | ·
N[C@@H](CO)C(=O)NNCc1ccc(O)c(O)c1O | ? | -19%[16.9 µM] | · | -9%[17 µM] | 28µM* | ? | Sfp PPTase gel=19µM*
c1ccc2c(c1)[nH]c1nc(SCCN3CCOCC3)nnc12 | ? | 6%[0.365 µM] | 27µM* | · | 4.5µM* | 9.4µM*
S=C(Nc1ccccn1)c1ccccn1 | 3.5µM* | 7.1µM* | 27µM* | 3.2µM* | 2.8µM* | 53µM*
Cn1nnc(NC(=S)NC(=O)c2ccco2)n1 | 3.5µM* | ? | -23% | 10µM* | 6.3µM* | ? | Sfp PPTase gel=i
C=C1C(=O)[C@]23[C@H](O)[C@H]1CC[C@H]2[C@@]12COC3(O)[C@H](O)[C@@H]1C(C)(C)CC[C@@H]2O | 9% | 3.2µM* | · | 3.5µM* | 13µM* | 26µM* | Sfp PPTase gel=?
O=C(CSc1nc2scc(-c3ccco3)c2c(=O)n1-c1ccccc1)NCC1CCCO1 (stereo not given) | 13µM* | -3% | -4% | 6% | 1.3µM* | 42µM*
COc1ccc(NC(=O)N2C[C@H]3CON(C)[C@H]3C[C@H]2c2ccc(N3CCCCC3)cc2)cc1 | · | · | -1% | · | · | ·
COC(=O)c1cc(=O)c(O)c2c(O)c(O)ccc2c1 | 11µM* | -12% | · | 5% | 32µM* | 9.4µM* | Sfp PPTase gel=i
O=S(=O)(NCC[C@@H]1CC[C@H](NS(=O)(=O)c2cccc(F)c2)[C@@H](CO)O1)c1cccc(F)c1 | · | · | -27% | · | · | ·
Cc1ccc(NC(=O)CSCc2cc(=O)n3cc(C)sc3n2)cc1 | · | -1% | -7% | -2% | 23% | ·
CCSc1nnc(NC(=O)C2CCCCC2C(=O)OCC(F)(F)C(F)F)s1 (stereo not given) | ? | -17% | -4% | -1% | 22µM* | 53µM*
CC(=O)O[C@@H](Cc1ccc(O)cc1)C(=O)CC(C)C | · | · | -4% | · | · | ·
CC(C)C(=O)Nc1nc2cc3c(cc2s1)OCCO3 | · | -43% | -17% | -24% | 7% | ·
CC(=O)N1CCN(c2ccc(NCc3ccc4c(c3)OCO4)cc2)CC1 | ? | 28% | -5% | -6% | 16µM* | 21µM* | Sfp PPTase gel=i
Cc1cc2nc3ccc(=[N+](C)C)cc-3sc2cc1N | · | ? | ? | 35µM* | 25µM* | 37µM*
Cc1ccc(C2=NN=C(NC(=O)CSc3nncn3C)SC2)cc1 | ? | 0% | 3µM* | -8% | 8.9µM* | 26µM*
c1ccc(-c2nnc(CSc3nnc(-c4cccs4)o3)o2)cc1 | ? | 34% | -1% | 8% | 12% | ·
CC(/C=N/n1c(-c2ccncc2)n[nH]c1=S)=C\c1ccco1 | · | -40% | -24% | 5% | -27% | ·
NC(=O)CSc1nc2scc(-c3ccco3)c2c(=O)n1-c1ccccc1 | 3.5µM* | 21% | -21% | -5% | 6.3µM* | 15µM*
O=C1CC(c2ccccc2)=Nc2ccccc2N1 | ? | ? | 0% | -3% | -11% | ·
Oc1ccc(NCc2ccccc2OCc2ccccc2)cc1 | 5.6µM* | ? | 0% | ? | 25µM* | 11µM* | Sfp PPTase gel=?
O=C(c1cc([N+](=O)[O-])ccc1Cl)N1CCN(c2ccc([N+](=O)[O-])cc2)CC1 | -5% | 40%[10 µM] | -7% | ? | -10% | ·
CCOC(=O)/C(=C(/C)N)C1CC(=O)NC1=O (stereo not given) | · | · | 2% | · | · | ·
CCOC(=O)C[n+]1c(C)sc2ccc(OC)cc21 | 6.3µM* | ? | 27µM* | ? | 1µM* | 6.6µM* | Sfp PPTase gel=i
CSCCC(NS(=O)(=O)c1ccc(Cl)cc1)C(=O)OCc1c(Cl)cccc1Cl (stereo not given) | ? | 42% | -8% | -3% | 32% | ·
